# Of roughly 7,900 targets only a part is listed; those with a hit were picked by preference. About 0.6% of all pairs of compound and target were hits. Unmarked numbers belong to inactive results.
# Key:
# Assay in all cases: log2 fold change, soluble protein after heating vs DMSO (PISA); higher = thermal stabilisation; K562 cells, 10 uM, 30 min; active = over 0.2 and 3.5 SD of the protein, either way, in both replicates (recomputed)
# [1] = compound: C1COCCN1CCN2C3=CC=CC=C3N=C2NC(=O)C4=CC(=CC=C4)[N+](=O)[O-] [IRAK-1-4 Inhibitor I]
# Method in brief: (§1)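 For each measurement, 10 μM compound was applied for 30 min to K562 cells at 2×10^6 cells/mL. Aliquots were heated for 3 min across 48°C-58°C, pooled, and extracted in PBS with 0.5% NP-40 at 4°C; the supernatant after 21,000xg for 90 min was soluble protein. This was quantified by TMTpro 16plex LC-MS/MS with channel sums equalised, and thermal stability was reported relative to control samples from duplicates, on a log2 fold-change scale.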
# [2] = compound: C=CC(=O)N1CCC[C@@H](n2nc(-c3ccc(Oc4ccccc4)cc3)c3c(N)ncnc32)C1 [ibrutinib]
# Method in brief: as §1
# [3] = compound: CC(=O)c1cnc2ccc(-c3cc(Cl)c(O)c(Cl)c3)nc2c1N[C@H]1CC[C@H](CN(C)C)CC1
# Method in brief: as §1
# [4] = compound: CC(C)(O)CC(=O)NCCn1ccc2ncnc(Nc3ccc(Oc4cccc(C(F)(F)F)c4)c(Cl)c3)c21
# Method in brief: as §1
# [5] = compound: CC(C)C1=C2N=C(C=C(N2N=C1)NCC3=CC=CC=C3)NCCCCCCN
# Method in brief: as §1
# [6] = compound: CC(C)N(C[C@H]1O[C@@H](n2cnc3c(N)ncnc32)[C@H](O)[C@@H]1O)[C@H]1C[C@@H](CCc2nc3cc(C(C)(C)C)ccc3[nH]2)C1 [pinometostat]
# Method in brief: as §1
# [7] = compound: CC1=C(C(CC(=O)N1)C2=CC=C(C=C2)C(F)(F)F)C(=O)NC3=C(C=C4C(=C3)C=NN4)F
# Method in brief: as §1
# [8] = compound: CC1=C(C2=C(C=C1)C(=O)C3=CC=CC=C3N2CCCN)C
# Method in brief: as §1
# [9] = compound: CC(C)(C)Cn1c(N)nc2ccc(-c3[nH]c(C(C)(C)C)nc3-c3ccc(F)cc3)nc21 [ralimetinib]
# Method in brief: as §1
# [10] = compound: CC(C)C[C@@H](C=O)NC(=O)[C@H](CC(C)C)NC(=O)[C@H](CC(C)C)NC(=O)OCc1ccccc1
# Method in brief: as §1
# UniProt Q14739, sequence (Q14739 whole entry, looked up): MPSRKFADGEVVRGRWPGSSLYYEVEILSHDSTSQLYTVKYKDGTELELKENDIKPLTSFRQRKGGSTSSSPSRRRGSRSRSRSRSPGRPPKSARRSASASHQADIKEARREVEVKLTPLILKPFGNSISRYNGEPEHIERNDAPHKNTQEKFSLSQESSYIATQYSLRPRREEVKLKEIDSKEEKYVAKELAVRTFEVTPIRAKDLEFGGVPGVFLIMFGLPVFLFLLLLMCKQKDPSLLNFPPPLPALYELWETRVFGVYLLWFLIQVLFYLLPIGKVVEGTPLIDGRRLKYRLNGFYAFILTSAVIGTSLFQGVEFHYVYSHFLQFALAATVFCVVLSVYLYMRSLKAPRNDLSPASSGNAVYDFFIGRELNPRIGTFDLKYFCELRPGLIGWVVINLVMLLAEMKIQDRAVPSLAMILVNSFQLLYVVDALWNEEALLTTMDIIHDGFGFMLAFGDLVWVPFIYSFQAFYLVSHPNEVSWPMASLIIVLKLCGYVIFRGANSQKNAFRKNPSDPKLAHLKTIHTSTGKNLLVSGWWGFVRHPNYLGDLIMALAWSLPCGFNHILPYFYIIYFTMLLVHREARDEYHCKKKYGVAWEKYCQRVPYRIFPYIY
# UniProt P13473, sequence (P13473 whole entry, looked up): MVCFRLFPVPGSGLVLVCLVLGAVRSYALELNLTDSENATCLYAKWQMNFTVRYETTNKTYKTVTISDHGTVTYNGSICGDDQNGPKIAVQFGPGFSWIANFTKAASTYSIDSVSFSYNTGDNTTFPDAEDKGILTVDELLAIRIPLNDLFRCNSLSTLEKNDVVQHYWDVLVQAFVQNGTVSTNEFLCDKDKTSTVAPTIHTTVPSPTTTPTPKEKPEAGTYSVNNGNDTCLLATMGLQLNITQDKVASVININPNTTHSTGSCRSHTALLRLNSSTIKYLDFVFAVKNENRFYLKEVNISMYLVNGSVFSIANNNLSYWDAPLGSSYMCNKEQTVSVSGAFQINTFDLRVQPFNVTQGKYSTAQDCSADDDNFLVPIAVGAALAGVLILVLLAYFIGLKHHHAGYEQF
# UniProt Q16891, sequence (Q16891 whole entry, looked up): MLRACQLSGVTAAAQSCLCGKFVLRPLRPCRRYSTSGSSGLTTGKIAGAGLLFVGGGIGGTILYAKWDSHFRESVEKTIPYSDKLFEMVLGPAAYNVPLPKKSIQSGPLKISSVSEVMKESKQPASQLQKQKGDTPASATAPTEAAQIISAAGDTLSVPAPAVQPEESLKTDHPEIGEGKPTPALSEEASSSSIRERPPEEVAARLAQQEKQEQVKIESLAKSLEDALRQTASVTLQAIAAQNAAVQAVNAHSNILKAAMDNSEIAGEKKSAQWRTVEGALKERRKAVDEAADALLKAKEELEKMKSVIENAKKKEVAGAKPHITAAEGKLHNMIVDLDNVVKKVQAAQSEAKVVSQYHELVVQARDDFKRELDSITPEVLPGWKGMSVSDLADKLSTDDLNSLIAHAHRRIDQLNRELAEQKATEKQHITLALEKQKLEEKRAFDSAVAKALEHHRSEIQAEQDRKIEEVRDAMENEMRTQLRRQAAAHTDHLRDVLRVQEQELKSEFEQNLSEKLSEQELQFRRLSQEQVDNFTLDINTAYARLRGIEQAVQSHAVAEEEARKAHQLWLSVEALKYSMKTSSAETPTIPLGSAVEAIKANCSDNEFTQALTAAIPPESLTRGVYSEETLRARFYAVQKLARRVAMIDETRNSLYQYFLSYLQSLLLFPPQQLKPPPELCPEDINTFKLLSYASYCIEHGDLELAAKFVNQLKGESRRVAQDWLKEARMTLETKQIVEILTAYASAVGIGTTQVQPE
# UniProt O60291, sequence (O60291 whole entry, looked up): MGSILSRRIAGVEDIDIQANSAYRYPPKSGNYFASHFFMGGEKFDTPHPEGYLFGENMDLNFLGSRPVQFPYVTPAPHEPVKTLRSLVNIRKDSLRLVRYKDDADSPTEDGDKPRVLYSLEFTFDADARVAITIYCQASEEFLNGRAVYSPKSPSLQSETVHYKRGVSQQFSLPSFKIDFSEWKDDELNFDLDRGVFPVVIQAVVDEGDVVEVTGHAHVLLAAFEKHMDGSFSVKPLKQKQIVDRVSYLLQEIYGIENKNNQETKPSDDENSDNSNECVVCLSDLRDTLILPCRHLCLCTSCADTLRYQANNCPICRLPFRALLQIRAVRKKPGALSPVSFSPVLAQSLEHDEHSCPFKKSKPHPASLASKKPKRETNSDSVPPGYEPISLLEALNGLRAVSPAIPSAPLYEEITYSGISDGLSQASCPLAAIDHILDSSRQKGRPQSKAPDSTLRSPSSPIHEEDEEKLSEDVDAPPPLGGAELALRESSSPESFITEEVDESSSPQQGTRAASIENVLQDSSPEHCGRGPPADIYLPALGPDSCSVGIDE
# UniProt A4D2B0, sequence (A4D2B0 whole entry, looked up): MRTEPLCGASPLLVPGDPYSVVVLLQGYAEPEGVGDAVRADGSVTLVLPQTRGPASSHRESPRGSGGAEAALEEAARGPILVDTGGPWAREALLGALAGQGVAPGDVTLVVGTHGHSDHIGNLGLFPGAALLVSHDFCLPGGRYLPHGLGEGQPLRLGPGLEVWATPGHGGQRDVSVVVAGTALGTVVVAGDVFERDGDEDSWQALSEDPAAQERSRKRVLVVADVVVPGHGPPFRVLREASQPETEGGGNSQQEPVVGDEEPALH
# UniProt Q5SW96, sequence (Q5SW96 whole entry, looked up): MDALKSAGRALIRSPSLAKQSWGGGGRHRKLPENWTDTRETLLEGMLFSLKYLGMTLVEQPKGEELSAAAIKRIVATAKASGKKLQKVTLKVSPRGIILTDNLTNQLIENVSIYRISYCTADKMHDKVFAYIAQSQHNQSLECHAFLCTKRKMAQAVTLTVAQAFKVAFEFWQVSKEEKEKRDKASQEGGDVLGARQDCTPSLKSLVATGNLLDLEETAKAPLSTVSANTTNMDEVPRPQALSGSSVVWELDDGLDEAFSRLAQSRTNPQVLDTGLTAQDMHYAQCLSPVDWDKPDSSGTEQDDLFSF
# UniProt P51884, sequence (P51884 whole entry, looked up): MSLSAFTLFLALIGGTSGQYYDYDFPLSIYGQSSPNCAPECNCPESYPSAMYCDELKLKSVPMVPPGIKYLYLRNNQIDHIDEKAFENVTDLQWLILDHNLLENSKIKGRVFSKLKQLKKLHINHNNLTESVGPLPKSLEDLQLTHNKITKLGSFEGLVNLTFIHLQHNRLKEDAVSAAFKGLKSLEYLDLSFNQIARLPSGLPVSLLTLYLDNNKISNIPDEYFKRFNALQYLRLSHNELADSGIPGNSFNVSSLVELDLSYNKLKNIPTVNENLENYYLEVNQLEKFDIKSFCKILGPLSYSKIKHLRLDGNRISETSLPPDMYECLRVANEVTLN
# UniProt P52333, sequence (P52333 whole entry, looked up): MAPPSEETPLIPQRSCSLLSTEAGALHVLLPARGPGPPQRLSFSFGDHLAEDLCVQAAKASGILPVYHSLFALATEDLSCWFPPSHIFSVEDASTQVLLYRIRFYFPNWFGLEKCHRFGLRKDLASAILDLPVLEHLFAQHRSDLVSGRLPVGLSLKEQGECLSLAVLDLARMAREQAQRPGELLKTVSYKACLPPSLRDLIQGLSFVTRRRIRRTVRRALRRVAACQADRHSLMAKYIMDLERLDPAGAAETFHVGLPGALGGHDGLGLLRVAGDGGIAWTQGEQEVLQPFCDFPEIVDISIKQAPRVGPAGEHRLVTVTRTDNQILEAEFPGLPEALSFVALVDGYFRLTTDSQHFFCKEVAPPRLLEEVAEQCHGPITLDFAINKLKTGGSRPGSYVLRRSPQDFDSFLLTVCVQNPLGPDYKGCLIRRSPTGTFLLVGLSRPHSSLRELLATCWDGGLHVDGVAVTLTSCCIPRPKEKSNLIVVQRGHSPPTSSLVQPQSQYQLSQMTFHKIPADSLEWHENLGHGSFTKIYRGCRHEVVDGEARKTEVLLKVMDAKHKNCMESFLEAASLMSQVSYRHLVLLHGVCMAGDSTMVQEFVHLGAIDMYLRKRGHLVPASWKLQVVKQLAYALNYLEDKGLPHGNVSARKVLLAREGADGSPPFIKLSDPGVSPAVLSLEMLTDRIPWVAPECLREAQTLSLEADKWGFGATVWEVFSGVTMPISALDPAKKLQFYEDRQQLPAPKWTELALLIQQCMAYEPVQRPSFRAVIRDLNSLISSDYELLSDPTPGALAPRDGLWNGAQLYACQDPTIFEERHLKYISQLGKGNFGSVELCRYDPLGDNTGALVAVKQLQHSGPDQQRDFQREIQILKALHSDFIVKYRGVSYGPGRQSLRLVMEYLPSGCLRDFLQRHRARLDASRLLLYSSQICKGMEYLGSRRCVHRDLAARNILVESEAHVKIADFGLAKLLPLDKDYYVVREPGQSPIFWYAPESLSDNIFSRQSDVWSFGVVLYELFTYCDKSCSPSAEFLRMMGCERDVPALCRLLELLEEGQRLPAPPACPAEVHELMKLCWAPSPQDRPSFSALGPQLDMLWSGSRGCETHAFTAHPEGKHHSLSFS
# UniProt Q14680, sequence (Q14680 whole entry, looked up): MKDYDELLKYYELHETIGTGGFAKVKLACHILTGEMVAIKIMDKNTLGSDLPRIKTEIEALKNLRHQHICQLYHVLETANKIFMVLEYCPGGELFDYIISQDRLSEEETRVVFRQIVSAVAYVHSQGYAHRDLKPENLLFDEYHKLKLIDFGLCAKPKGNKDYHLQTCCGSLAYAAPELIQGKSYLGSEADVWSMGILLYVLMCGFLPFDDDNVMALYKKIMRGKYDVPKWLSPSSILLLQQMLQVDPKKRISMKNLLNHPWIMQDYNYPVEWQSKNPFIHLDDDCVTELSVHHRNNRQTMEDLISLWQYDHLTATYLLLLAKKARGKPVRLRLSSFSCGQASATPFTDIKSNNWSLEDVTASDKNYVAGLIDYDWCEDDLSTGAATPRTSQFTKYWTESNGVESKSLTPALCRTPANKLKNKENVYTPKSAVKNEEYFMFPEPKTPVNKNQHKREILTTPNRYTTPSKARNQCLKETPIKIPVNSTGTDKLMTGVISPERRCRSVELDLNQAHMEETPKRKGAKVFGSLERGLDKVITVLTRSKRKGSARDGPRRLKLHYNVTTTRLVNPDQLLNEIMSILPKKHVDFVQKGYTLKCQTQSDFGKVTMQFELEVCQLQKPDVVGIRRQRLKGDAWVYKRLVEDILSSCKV
Target,log2 fold change [1],log2 fold change [2],log2 fold change [3],log2 fold change [4],log2 fold change [5],log2 fold change [6],log2 fold change [7],log2 fold change [8],log2 fold change [9],log2 fold change [10]
MELK (UniProt Q14680),0.021,0.032,-0.84 (active),-0.085,0.092,0.013,0.337,0.011,–,–
MFSD8 (UniProt Q8NHS3),0.062,0.13,0.036,0.067,-0.446 (active),0.101,–,0.124,0.19,0.08
LAMP2 isoform 2 (UniProt P13473),0.127,-0.007,0.012,0.115,-0.713 (active),-0.026,0.03,-0.078,–,–
MBLAC1 (UniProt A4D2B0),0.371,-0.03,0.001,–,0.126,-0.163,–,–,-0.074,-0.011
LBR (UniProt Q14739),-0.044,-0.092,0.038,-0.211,-0.168,0.211,-0.036,0.188,-0.001,-0.083
MGRN1 isoform 2 (UniProt O60291),0.062,-0.003,0.116,–,-0.225,0.041,–,-0.098,-0.015,0.114
LDLRAP1 (UniProt Q5SW96),0.013,-0.177,–,–,-0.541 (active),0.318,–,–,-0.032,0.028
IMMT isoform 4 (UniProt Q16891),0.037,-0.005,-0.015,-0.035,-0.179,-0.013,0.017,0.01,-0.044,-0.013
JAK3 (UniProt P52333),-0.01,-0.052,–,-0.045,0.072,-0.082,0.009,-0.089,-0.184,-0.043
LUM (UniProt P51884),-0.038,–,0.078,0.263,0.124,-0.068,-0.151,-0.256,-0.054,0.023
